Laboratory results reported in PubChem BioAssay (NCI).
Where “and” joins values, the source holds several entries; their conditions need not be identical. Equal values may be shown once. This is part of a sample that, as a whole, favours compounds with a hit. Of some 79,000 tested, about 15% had one in any assay. Rule as the data show it: active = growth inhibition above about 70%; inactive = the rest.

Tests used:
[1] = NCI Yeast Anticancer Drug Screen. Data for the rad50 strain (AID 155);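 also: 0% = growth of vehicle-only cultures of the same strain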; conditions: S. cerevisiae rad50 strain growth inhibition, active compounds read high; at 50.0 µM unless noted
Method in brief: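 Readout: growth inhibition relative to vehicle-treated cultures. Compound exposure was carried out in a genetically defined yeast strain deficient in DNA damage repair.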

[2] = NCI Yeast Anticancer Drug Screen. Data for the mec2-1 strain (AID 157); conditions: S. cerevisiae mec2-1 strain, active compounds read high; at 50.0 µM unless noted
Method in brief: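 Each compound was tested on mec2-1 yeast, a strain altered in DNA damage repair or cell cycle control. Growth inhibition is reported relative to vehicle.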

[3] = NCI Yeast Anticancer Drug Screen. Data for the sgs1 mgt1 strain (AID 161);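 also: 0% = growth of cultures given vehicle only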; conditions: S. cerevisiae sgs1 mgt1 strain, active compounds read high; at 50.0 µM unless noted
Method in brief: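 Mutant yeast exposed to compound; growth scored against vehicle-only wells.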

[4] = NCI Yeast Anticancer Drug Screen. Data for the cln2 rad14 strain (AID 165);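 also: 0% = growth equal to vehicle treated cultures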; conditions: S. cerevisiae cln2 rad14 strain, active compounds read high; at 50.0 µM unless noted
Method in brief: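 Test compounds were added to cln2 rad14 yeast cultures; inhibition of growth was then determined by comparison with vehicle treatment.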

[5] = NCI Yeast Anticancer Drug Screen. Data for the bub3 strain (AID 167); conditions: S. cerevisiae bub3 mutant strain, active compounds read high; at 50.0 µM unless noted
Method in brief: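 Readout: yeast growth inhibition, expressed relative to vehicle-only wells. The test organism is a mutant strain from a panel with lesions in DNA repair or checkpoint genes.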

[6] = NCI Yeast Anticancer Drug Screen. Data for the mlh1 rad18 strain (AID 175); conditions: S. cerevisiae mlh1 rad18 strain growth inhibition, active compounds read high; at 50.0 µM unless noted
Method in brief: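 Inhibition values reflect reduced growth of mutant yeast versus vehicle-treated controls following compound exposure; the mutations affect DNA damage repair.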

Measured: growth inhibition

COc1cccc2c1OC1(N3CCOCC3)CCCCC1C2C[N+](=O)[O-] (stereo unspecified)
inactive: [1] 6.8% | [2] -14% | [3] 12.3% | [4] 3.35% | [5] -7.9% | [6] -11.1%

COC(=O)[C@]1(C)CCCC2(C)C1CC[C@H]1C=C(C)[C@H]3CCC12C3 (stereo partly specified)
inactive: [1] 14% | [2] 12.2% | [3] -25.1% | [4] 6.7% | [5] -1.25% | [6] 15.7%

COc1cc(C(=O)c2cc3c(cc2C(=O)O)OCO3)cc(OC)c1OC
inactive: [1] -7.6% | [2] 0.85% | [3] 2.9% | [4] -30.6% | [5] 8.5% | [6] -2.05%

COc1ccc(C=C(C(=O)O)C(=O)O)cc1
inactive: [1] 30.1% | [2] -11.6% | [3] -8.15% | [4] 17.8% | [5] 22% | [6] 29.6%

Cc1c(Cl)cccc1NC(=O)C(C)NCC(C)C (stereo unspecified)
inactive: [1] -4.4% | [2] -0.2% | [3] -6.05% | [4] -11.7% | [5] 14.8% | [6] -19.6%

O=c1[nH]nc(Cc2ccccc2)n1C1CCCC1
inactive: [1] -1.55% | [2] -5.3% | [3] -12.6% | [4] -17.8% | [5] -9.6% | [6] -1.05%

Fc1c(F)c(-c2c(F)c(F)c(S)c(F)c2F)c(F)c(F)c1S
inactive: [1] -1.15% | [2] 3.75% | [3] 21.3% | [4] 3.05% | [5] 0.7% | [6] -21.9%

CCC(C(N)=O)c1ccccc1 (stereo unspecified)
inactive: [1] -16.3% | [2] -5.65% | [3] 13.9% | [4] -6.75% | [5] -3.9% | [6] -3.6%

Cc1cc(-c2cccc3ccccc23)[n+]([O-])cc1C
inactive: [1] 15.6% | [2] 1.15% | [3] 17.2% | [4] -16.3% | [5] -24.1% | [6] 11.8%

O=C1CN(c2cccc(C(F)(F)F)c2)C(=O)CN1/N=C/c1ccc[nH]1
inactive: [1] -27.7% | [2] -3.25% | [3] 9.45% | [4] 15.8% | [5] -7.1% | [6] -5.4%

N#C/C(=C\c1ccccc1)c1ccc(F)cc1
inactive: [1] 39.4% | [2] 42.1% | [3] 25.7% | [4] 18.4% | [5] 32.5% | [6] 25.8%

c1cnc2c(c1)Oc1nc3ccccc3nc1S2
inactive: [1] 2.25% | [2] 6% | [3] 3.9% | [4] 35.9% | [5] 8.9% | [6] 23.1%

O=[N+]([O-])c1ncccc1O
inactive: [1] 12.2% | [2] -2.75% | [3] -4.5% | [4] 9.35% | [5] 12% | [6] 15.9%

NNC(=O)Cc1ccc(Cl)c2ccccc12
inactive: [1] 5.8% | [2] -17.9% | [3] 3.6% | [4] -75.9% | [5] -5.2% | [6] 8.85%

CCOC(=O)C(Sc1ccc(C)cc1)C(Sc1ccc(C)cc1)C(=O)OCC (stereo unspecified)
inactive: [1] 0.6% | [2] -6.6% | [3] 11.2% | [4] -17.3% | [5] -0.3% | [6] -0.75%

CO/N=C1/OC(=O)OCC1(c1ccccc1)c1ccccc1
inactive: [1] 5.45% | [2] -3.4% | [3] 2.7% | [4] 11.1% | [5] 6.3% | [6] -3.3%

O=[N+]([O-])c1ccc[nH]1
inactive: [1] -6.15% | [2] -9.95% | [3] -4.2% | [4] 15.3% | [5] 3% | [6] 2%

O=C1C=CC(=O)N1c1ccnc(N2C(=O)C=CC2=O)c1
inactive: [1] 21.4% | [2] -1.55% | [3] 6.1% | [4] -7.05% | [5] 11.8% | [6] 10.2%

O=C(NC1CCCCC1)/C(=C\c1ccccc1)NC(=O)c1ccccc1
inactive: [1] -26.8% | [2] -48.4% | [3] -28.6% | [4] 0.05% | [5] -6.8% | [6] -27.4%

O=C1NC(N2CCOCC2)=N/C1=C\c1ccc(Cl)cc1
inactive: [1] 1.75% | [2] 3.6% | [3] 4.9% | [4] -6.25% | [5] -11.1% | [6] -29.9%

C=CCOC(=O)NC(CC(C)C)C(=O)NCC(N)=O (stereo unspecified)
inactive: [1] -10.4% | [2] 1.9% | [3] -4.3% | [4] -10.9% | [5] -45.5% | [6] -28%

BrCC1CN=C(c2ccccc2)O1 (stereo unspecified)
inactive: [1] -5.55% | [2] -4% | [3] 2.65% | [4] -26.1% | [5] 1.6% | [6] -2.95%

O=C1c2c(O)ccc(O)c2C(=O)c2c(NCCNCCO)ccc(NCCNCCO)c21
inactive: [1] 61.9% and 31.9% | [2] 21.6% and -16.4% | [3] 54.2% and -52% | [4] -41.9% and -21.4% | [5] 9.5% and -63.3% | [6] 41% and -16.6%

CC(=O)NC1CCC(CCC2CCCCC2)CC1 (stereo unspecified)
inactive: [1] 0.55% | [2] 5.3% | [3] 2.45% | [4] 2.25% | [5] -5.9% | [6] -9.75%

CCOC(=O)C(C)(c1[nH]c2ccccc2c1C)c1[nH]c2ccccc2c1C
inactive: [1] -0.55% | [2] -6.2% | [3] -14.2% | [4] -1.4% | [5] -14.6% | [6] -5.7%

Cc1cccc(C)c1I
inactive: [1] -35% | [2] -8.55% | [3] -67.2% | [4] -25.9% | [5] -46.5% | [6] -50.1%

O/N=C/c1ccco1
inactive: [1] 1.2% | [2] -9.85% | [3] 7.75% | [4] -1.15% | [5] -6.55% | [6] 16.1%

O=C1C=CC=C/C1=C1/SC(c2ccccc2)=C(O)N1c1ccccc1
inactive: [1] -40.2% | [2] -8.2% | [3] -12.5% | [4] -17.3% | [5] -19.9% | [6] -18.5%

CCOC(=O)C1CC1
inactive: [1] -9.65% | [2] -39.5% | [3] 1% | [4] 0.05% | [5] -9.75% | [6] -2.7%

COC1CCC2(C)C(CCC3C4CCC(OC(C)=O)C4(C)CCC32)O1 (stereo unspecified)
inactive: [1] 1.65% | [2] -9.55% | [3] -9.45% | [4] -6.7% | [5] -1.95% | [6] -14.8%

N#Cc1ccc2c(c1)-c1cc(C#N)ccc1C2c1ccccc1
inactive: [1] 8.95% | [2] -10.8% | [3] -3.45% | [4] -42.5% | [5] -4.8% | [6] -6.95%

Cc1ccc(S(=O)(=O)N(CC(=O)c2ccccc2)c2ccc(Br)cc2)cc1
inactive: [1] 22.9% | [2] 6.6% | [3] 26.1% | [4] 4.9% | [5] 2.05% | [6] 16.1%

Nc1cccc(B(O)O)c1
inactive: [1] -16.6% | [2] -65% | [3] -34.3% | [4] -5.75% | [5] -29.6% | [6] -15.8%

O=C1NC(=S)S/C1=C/C=C/c1ccccc1
inactive: [1] -21.4% | [2] 3.8% | [3] 7.7% | [4] 15.9% | [5] -5.2% | [6] 25.9%

O=Cc1ccccc1OCCOc1ccccc1C=O
inactive: [1] 8.7% | [2] 1.35% | [3] 10.2% | [4] -24% | [5] 9.4% | [6] 19.1%

O=C(CCl)Oc1ccc(C(=O)O)cc1
inactive: [1] -1.1% | [2] -3.55% | [3] -1.8% | [4] -3.65% | [5] 0.85% | [6] -6.7%

CC(C)NC(=O)OCc1c(COC(=O)NC(C)C)c(-c2ccc(F)cc2F)n2c1CCC2
inactive: [1] 12% | [2] 4% | [3] 10% | [4] 8.6% | [5] -13.6% | [6] -12.7%

O=C1/C(=C/c2ccc(O)cc2)CCc2ccccc21
inactive: [1] -21.6% | [2] -6.35% | [3] -2.1% | [4] 2.75% | [5] 11.9% | [6] -34.2%

Cc1cc(Cl)ccc1N=C1NC(=O)C(CC(=O)Nc2ccc([N+](=O)[O-])cc2[N+](=O)[O-])S1 (stereo unspecified)
inactive: [1] 25.1% | [2] -4% | [3] 12.1% | [4] -58.9% | [5] 13% | [6] 33.1%

COC(=O)C(Cc1ccccc1)N=Cc1c(O)c(O)c(C(C)C)c2cc(C)c(-c3c(C)cc4c(C(C)C)c(O)c(O)c(C=NC(Cc5ccccc5)C(=O)OC)c4c3O)c(O)c12 (stereo unspecified)
inactive: [1] 19.7% | [2] 9.7% | [3] 11.7% | [4] 17.1% | [5] 16.1% | [6] 4.75%

O=c1[nH]c(=O)n(C2CC(O)C(CO)O2)cc1OCCCc1ccccc1 (stereo unspecified)
inactive: [1] -27.8% | [2] 0.75% | [3] 12.2% | [4] 13.8% | [5] -0.5% | [6] -3.2%
